NCOA3 inh: SRC3 coactivator transcriptional activity inhibitors, primary screen, cell-based, luminescence | AID 588352, 2011 | Nuclear receptor coactivator 3 (Homo sapiens), Q9Y6Q9 | 360,000 tested, 0.17% active | inhibition, % at 3.6 µM | HEK293 GAL4-SRC3 luciferase reporter;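 active means inhibition above a per-campaign cutoff, the mean of all compounds plus 3 SD, cut at about 60% in these data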;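 further: 0% = DMSO-treated cells and 100% = gossypol-treated cells at 36 µM; higher means less SRC3-driven luciferase light from the GAL4 reporter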
Target sequence (Q9Y6Q9 whole entry, looked up, the tested form may be a part): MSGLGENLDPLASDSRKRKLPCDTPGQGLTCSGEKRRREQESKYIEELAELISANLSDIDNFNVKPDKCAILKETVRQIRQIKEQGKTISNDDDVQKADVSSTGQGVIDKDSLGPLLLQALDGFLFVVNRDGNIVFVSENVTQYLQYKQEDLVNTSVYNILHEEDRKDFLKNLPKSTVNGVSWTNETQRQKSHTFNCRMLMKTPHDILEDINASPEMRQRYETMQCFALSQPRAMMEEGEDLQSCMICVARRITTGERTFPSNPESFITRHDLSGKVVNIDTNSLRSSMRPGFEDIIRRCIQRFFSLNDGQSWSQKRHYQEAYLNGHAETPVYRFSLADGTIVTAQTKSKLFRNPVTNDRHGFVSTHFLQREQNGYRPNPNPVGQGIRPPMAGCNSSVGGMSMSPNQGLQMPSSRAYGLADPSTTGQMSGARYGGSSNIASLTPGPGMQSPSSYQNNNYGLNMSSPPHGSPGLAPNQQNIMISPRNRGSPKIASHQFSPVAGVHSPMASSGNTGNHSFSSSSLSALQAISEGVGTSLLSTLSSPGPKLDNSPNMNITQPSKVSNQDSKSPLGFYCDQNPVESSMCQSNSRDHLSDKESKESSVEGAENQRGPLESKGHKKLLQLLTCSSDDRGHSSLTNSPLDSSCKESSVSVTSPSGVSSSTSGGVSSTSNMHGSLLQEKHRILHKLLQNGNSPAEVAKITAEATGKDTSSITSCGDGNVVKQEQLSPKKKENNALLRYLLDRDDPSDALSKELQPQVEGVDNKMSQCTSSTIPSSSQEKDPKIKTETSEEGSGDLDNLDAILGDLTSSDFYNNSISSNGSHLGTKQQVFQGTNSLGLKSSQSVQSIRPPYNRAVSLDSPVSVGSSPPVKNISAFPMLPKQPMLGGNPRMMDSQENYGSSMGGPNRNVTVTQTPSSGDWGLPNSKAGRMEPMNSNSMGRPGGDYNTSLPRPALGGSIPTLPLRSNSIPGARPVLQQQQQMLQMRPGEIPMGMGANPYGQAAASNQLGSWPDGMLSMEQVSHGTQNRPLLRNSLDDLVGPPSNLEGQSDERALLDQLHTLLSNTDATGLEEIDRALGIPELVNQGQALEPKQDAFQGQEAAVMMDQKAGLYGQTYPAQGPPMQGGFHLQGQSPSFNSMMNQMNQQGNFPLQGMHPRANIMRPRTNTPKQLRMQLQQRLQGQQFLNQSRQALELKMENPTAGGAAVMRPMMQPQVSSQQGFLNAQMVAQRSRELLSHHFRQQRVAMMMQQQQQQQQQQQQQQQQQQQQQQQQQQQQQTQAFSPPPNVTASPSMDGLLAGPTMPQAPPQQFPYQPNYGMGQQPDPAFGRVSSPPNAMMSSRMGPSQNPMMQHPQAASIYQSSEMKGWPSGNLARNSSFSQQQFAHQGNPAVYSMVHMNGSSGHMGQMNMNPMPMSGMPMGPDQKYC
NR5A2 inv ag: LRH-1 (NR5A2) inverse agonists, primary screen, cell-based, luminescence, HEK293T, StAR-luciferase reporter; Nuclear receptor subfamily 5 group A member 2 (Homo sapiens), O00482; LRH-1 transfected, 24 h; inhibition, % at 3.6 µM; 360,000 tested, 0.13% active;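 active means inhibition above the mean inhibition of all tested compounds plus 3 SD, cut at about 73% in these data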;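 further: 0% = DMSO wells and 100% = reporter-only cells lacking LRH-1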
NCOA2 inhibitor: inhibition of GAL4-SRC2 driven luciferase reporter, primary screen, SRC2 inhibitor project, cell-based, luminescence. Nuclear receptor coactivator 2 (Homo sapiens), Q15596. HEK293 GAL4-SRC2 luciferase reporter. inhibition, % at 9 µM. 370,000 tested, 0.17% active. AID 651957, 2012;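 active means inhibition above the mean inhibition of all tested compounds plus 3 SD, set per campaign, cut at about 52% in these data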;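 further: 0% = DMSO treated cells and 100% = cells given Gossypol at 36 µM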
NCOA1 inh: SRC1 coactivator transcriptional activity inhibitors, primary screen, cell-based, luminescence; HEK293 GAL4-SRC1 luciferase reporter; inhibition, % at 3.6 µM; AID 588354, 2011; 360,000 tested, 0.12% active;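 active means inhibition above the campaign mean plus 3 SD, with each screening campaign given its own cutoff, cut at about 60% in these data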;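 further: 0% = DMSO treated cells and 100% = gossypol at 36 µM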
COUP-TFII inh: NR2F2 transcriptional activity inhibitors, primary screen, cell-based, luciferase reporter, HEK293T, luminescence; HEK293T NGFI-A luciferase reporter; 370,000 tested, 0.7% active; inhibition, % at 8.6 µM; AID 686940, 2013;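 active means inhibition above a per-plate cutoff, mean inhibition of test wells between control levels plus 3 SD, cut at about 38% in these data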;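 further: cells cotransfected with COUP-TFII expression vector driving the NGFI-A reporter; 0% = median of COUP-TF2 test wells and 100% = reporter-only cells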
Gal4-VP16 ctr: Gal4-VP16 luciferase reporter inhibitors, counter-screen for COUP-TFII antagonist project, cell-based, luminescence, HEK293. shares compounds with COUP-TFII inh. inhibition, % at 8.5 µM. 2,500 tested, 25% active; in the data active means inhibition above about 13%
NR2F2 inh conf: NR2F2 transcriptional activity inhibitors, confirmation, cell-based, luciferase reporter, HEK293, triplicate; 2,500 tested, 45% active; shares compounds with COUP-TFII inh; inhibition, % at 8.5 µM; AID 687008, 2013; HEK293 NGFI-A luciferase reporter, luminescence;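 active means mean inhibition over three repeats above a set limit taken from the earlier primary screen, cut at about 38% in these data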;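 further: 100% = cells given the luciferase reporter alone without the COUP-TF2 vector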
* hit, by the source's call; . = no result given. A selection: hits, their analogues and other compounds. The true share with any hit is near 0.83%.

SMILES	NCOA3 inh	NR5A2 inv ag	NCOA2 inhibitor	NCOA1 inh	COUP-TFII inh	Gal4-VP16 ctr	NR2F2 inh conf
O=C1CCCN2N=C(SCC(=O)Nc3cccc(Cl)c3)SC2=N1	3	-5	13	10	23	.	.
O=C(O)CCC(=O)Nc1ccc(N=Nc2ccccc2)cc1	0	-6	.	-14	.	.	.
Cc1ccc(-c2cc3cccc[n+]3cc2-c2ccc(C)cc2)cc1	55	84*	1	51	66*	8	54*
CCN(CC)S(=O)(=O)c1ccc(C)c(NC(=O)CNc2cccc(S(=O)(=O)N3CCCC3)c2)c1	3	10	0	8	-4	.	.
Cc1cc(=O)[nH]c(SCC(=O)/C=C2\N(C)c3ccccc3C2(C)C)n1	17	3	27	1	42*	6	9
CCN1CCN(/C=N/c2nc3c(s2)CCCC3)CC1	59	56	39	46	51*	25*	55*
CC(=O)c1c(C)[nH]c(C(=O)COc2cc(C)ccc2C(C)C)c1C	23	46	44	24	69*	8	66*
Cc1ccc(-n2[nH]c(=O)c(-c3ccccn3)c2C)cc1	13	-26	29	-24	44*	-51	2
COc1ccc(Cc2nc3ccc(C(=O)N4CCN(C)C(C)C4)cc3o2)cc1OC (stereo unspecified)	20	29	26	19	49*	9	46*
CC(C)Cn1c(N)c(C(=O)COC(=O)CC23CC4CC(CC(C4)C2)C3)c(=O)n(C)c1=O	-4	40	12	24	45*	13	57*
O=C(c1ccc(Cl)c(S(=O)(=O)N2CCCCCC2)c1)N1CCN(c2ccccn2)CC1	20	24	16	0	42*	-1	25
Cc1ccccc1N(C)C(=O)CN1CCN(c2nc(-c3ccccc3)cs2)CC1	.	.	20	.	11	.	.
CC(Nc1ncnc2sccc12)c1ccccc1 (stereo unspecified)	16	47	22	24	60*	3	61*
O=C(c1ccccc1OCc1ccccc1)N(Cc1ccccn1)CC1CCCO1 (stereo unspecified)	.	.	14	.	-15	.	.
CCN=C1S/C(=C/c2cc(C)n(-c3ccc(Cl)cc3F)c2C)C(=O)N1CC	.	.	.	.	10	.	.
NC(=O)c1ccc(N2CCN(S(=O)(=O)c3cccs3)CC2)c([N+](=O)[O-])c1	34	48	-10	16	60*	5	56*
CC(C)(C)C(=O)NC1CCCCN(Cc2cccc(Cl)c2)C1=O (stereo unspecified)	.	.	25	.	13	.	.
O=C(COc1ccc(C(=O)c2ccc(F)cc2)cc1)Nc1cccc(S(=O)(=O)N2CCOCC2)c1	-5	-1	13	9	48*	-8	33
CCCC[C@H]1C2CC(OC(=O)NCc3ccc(Cl)cc3)C(C2)[C@H]2CCCCN21 (stereo partly specified)	.	.	1	.	-11	.	.
CC(=O)c1cn(CCOc2ccccc2C)c2ccccc12	28	25	19	19	61*	0	54*
Nc1nc(N)c2cc([N+](=O)[O-])ccc2n1	1	-4	-11	-5	6	.	.
Cc1ccc(NC(=O)c2cnn(-c3ccccc3)c2C)cc1	-84	-184	-9	-110	-27	.	.
COc1ccc(C(=O)NNC(=O)c2ccccn2)cc1	-8	-101	36	-42	46*	-112	-64
Cc1cc(C)nc(SCC(=O)Nc2ccnc3ccccc23)n1	34	35	27	27	65*	3	60*
CC(C)(C)C(=O)Nc1ccc(N=Nc2ccccc2)cc1	51	38	46	52	66*	-9	60*
SMILES	NCOA3 inh	NR5A2 inv ag	NCOA2 inhibitor	NCOA1 inh	COUP-TFII inh	Gal4-VP16 ctr	NR2F2 inh conf
COc1ccc(OCCNC(=O)c2ccc3nc(C)c(N(C)C(=O)CCc4ccccc4)n3c2)cc1	1	-1	45	13	85*	-15	3
OC(c1ccccc1)(c1ccccc1)C1CCN(CCCOc2ccc(C(F)(F)F)cc2)CC1	.	.	-16	.	1	.	.
CCCc1c(-c2ccc(OC)cc2)ncn1CCc1ccccc1OC	.	.	17	.	47*	-8	-6
COc1ccc(CN(C)C(=O)c2ccc(OCC(=O)Nc3cccc(C(F)(F)F)c3)c(OC)c2)c(OC)c1	29	12	17	7	71*	2	59*
CC(C)CN1C(=O)[C@@]2(CC(=O)N(C)C2c2ccccc2)c2cc(-n3cc(-c4ccccc4)nn3)ccc21 (stereo partly specified)	.	.	-5	.	-5	.	.
COc1ccc(CNCCNC(=O)c2nonc2N)cc1OC	0	15	-25	-1	12	.	.
CCOC(=O)[C@]12CCCC=C1N(CCCOC)C(=O)[C@@H]2CC(=O)NCC1CCCCC1	.	.	-6	.	9	.	.
CC(=NN1CCN(Cc2ccccc2Cl)CC1)c1ccc(O)cc1	.	.	-17	.	19	.	.
CC1CCN(c2ccc(C(=O)O)cc2NS(=O)(=O)c2ccccc2[N+](=O)[O-])CC1	.	.	-4	.	12	.	.
COc1cc(C(=O)N(C)CCOc2ccccc2)ccc1OCC(=O)Nc1cccc(C(F)(F)F)c1	14	-14	28	6	57*	8	22
O=C(CSc1nnnn1C1CCCCC1)Nc1ccccc1F	-1	10	4	-10	8	.	.
COC(=O)[C@H](C(C)C)N1Cc2nnn(Cc3ccccc3)c2C=CS1(=O)=O	.	.	20	.	7	.	.
O=C1C(=O)c2cccnc2-c2ncccc21	91*	104*	94*	89*	103*	97*	112*
CCC(=O)c1cn(CC(=O)Nc2ccccc2)c2ccccc12	-27	-16	7	-3	-3	.	.
Cc1cc(N2CCN(c3nc4ccccc4s3)CC2)n2ncnc2n1	19	44	-14	16	68*	-7	71*
CC(=O)OCCCN1CCC2(CCC(c3ccccc3)CC2)C1=O (stereo unspecified)	.	.	2	.	-3	.	.
Cc1sc2nc(COC(=O)CNC(=O)c3ccccc3Cl)[nH]c(=O)c2c1C	.	.	14	.	-23	.	.
CN(CCc1ccccc1)C(=O)c1ccc(NC(=O)Cc2ccc(NC(=O)C3CCCN(C(=O)C4CCC4)C3)cc2)cc1 (stereo unspecified)	-5	-11	18	18	27	.	.

From PubChem
